Source: PubChem BioAssay (National Center for Advancing Translational Sciences (NCATS))
Giardia kill: Giardia lamblia killing; 0.15% of 340,000 active; activity change, % at 7.66 µM, hits read low; Giardia lamblia trophozoite viability; AID 540267; in the data active = activity change below about -80%; inconclusive = between about -30% and that limit;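 note: parasites exposed to compound for two days anaerobically before the ATP read; % is set by controls: 0 for no effect and ±100 for the full control effect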
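Viability, read as ATP luminescence: trophozoites at 100 cells/well, compound added, 48 hrs anaerobic at 37 deg C, then 15-30 min room-temperature development before reading.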
Vif-A3F inh: Vif-A3F binding inhibition; Potency, µM (series often up to 46.1 µM), for inactives: top-dose activity, negative = active; 0.2% of 390,000 active; HeLa A3F-eYFP + Vif (tagged APOBEC3F with the HIV-1 protein that degrades it), YFP fluorescence increase; note: potency is the fitted concentration of half-maximal effect; % of control where 0% means no effect; nearly all actives have a fitted effect of over 65% in size
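HeLa cells stably expressing Vif plus C-terminally eYFP-tagged A3F were seeded, incubated overnight at 37 deg C, dosed with compound, incubated overnight again at 37 deg C. Yellow fluorescence (Ex 488/Em 500-530) reported blocked Vif-mediated A3F-eYFP degradation.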
MCF10A rerep: induces DNA re-replication in MCF 10a normal breast cells. Potency, µM (highest dose often 46.1 µM), without a hit: at the highest dose activity, positive = re-replication, actives largely listed as activators. 2.9% of 350,000 active. MCF 10A DNA re-replication, Hoechst nuclear intensity, 48 h. AID 624296; note: potency is the fitted concentration of half-maximal effect; % of control where 0% means no effect; nearly all actives have a fitted effect of over 50% in size
Vif-A3G inh: inhibitors of Vif-APOBEC3G interaction | Q9HC16 | HeLa A3G-eYFP + Vif (tagged APOBEC3G with the HIV-1 protein that degrades it), YFP fluorescence, overnight | Potency, µM (top dose mostly 46.1 µM), for the others: top-dose activity, negative = active, most hits filed as inhibitors | 0.076% of 410,000 active | AID 602310; note: potency is the fitted concentration of half-maximal effect; % is set by controls: 0 for no effect and ±100 for the full control effect; nearly all actives have a fitted effect of over 60% in size
Target sequence (Q9HC16 whole entry, looked up): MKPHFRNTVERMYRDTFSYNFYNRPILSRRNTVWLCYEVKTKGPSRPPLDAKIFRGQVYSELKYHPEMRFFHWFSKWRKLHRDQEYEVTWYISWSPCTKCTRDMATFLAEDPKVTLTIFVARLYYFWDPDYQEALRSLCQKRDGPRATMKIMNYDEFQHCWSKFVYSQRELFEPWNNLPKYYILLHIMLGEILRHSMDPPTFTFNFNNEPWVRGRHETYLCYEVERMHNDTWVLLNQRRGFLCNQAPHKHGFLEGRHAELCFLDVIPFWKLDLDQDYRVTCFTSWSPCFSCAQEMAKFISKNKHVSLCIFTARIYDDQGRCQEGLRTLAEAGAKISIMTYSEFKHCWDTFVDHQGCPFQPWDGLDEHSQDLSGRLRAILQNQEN
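Read-out is eYFP fluorescence (Ex 488/Em 500-530) from Vif-expressing HeLa A3G-eYFP cells; more signal means A3G escaped Vif-mediated degradation. Cells plated overnight, compound pinned in, incubated overnight at 37 deg C.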
SW480 rereplic: induces DNA re-replication in SW480 colon adenocarcinoma cells. SW480 DNA re-replication, Hoechst DNA content imaging, 48 h. Potency, µM (top dose mostly 46.1 µM), for inactives: at the top dose re-replication activation, usual class: activators. 1.8% of 340,000 active; note: potency is the fitted concentration of half-maximal effect; % of control where 0% means no effect; nearly all actives have a fitted effect of over 55% in size
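Quantitative HTS format with DMSO vehicle controls; 48 hr drug incubation at 37 C, then 40 min Hoechst staining and scanning imager measurement at 405 nm excitation.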
IL-1B inflam inh: blocks inflammasome-driven IL-1 beta release; activity change, % at 57.5 µM; THP-1 LPS/ATP IL-1B secretion, AlphaLISA, 16 h; hits give low values; AID 743279; 4.7% of 360,000 active; in the data active = activity change below about -50%; inconclusive = mostly about -30% to -49%; note: % is set by controls: 0 for no effect and ±100 for the full control effect
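Secreted IL-1B measured by AlphaLISA bead assay after 16 h compound exposure of THP-1 cells; compounds (final up to 57.5 uM) added 1 h before LPS (250 ng/mL) and ATP (1.25 mM) stimulation; lower signal means less secretion.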
* hit, by the source's call; u = inconclusive; x = no result given; [ ] = remark or other dose. This is a sample that favours compounds with a hit; in the whole collection about 6.9% have one here. Unless noted, calls come from the whole dose curve; as a rule, active = well fitted curve in the direction sought with a large enough effect; inconclusive = small, poorly fitted or top-dose-only effect, or another doubt; inactive = no such curve, though single readings can be large; an effect the other way counts as inactive or inconclusive.

SMILES | Giardia kill | Vif-A3F inh | MCF10A rerep | Vif-A3G inh | SW480 rereplic | IL-1B inflam inh
Cc1ccc(C)n1-c1ccc(-c2ccn[nH]2)cc1 | -17 | u | 14% | -16% | 13% | -70*
CCOc1cccc(/C=C/c2ccc3cccc(O)c3n2)c1OC | -13 | u | 14% | 3% | 10% | 27
C/C(=N/NC(=O)c1cccs1)c1ccc(N2CCOCC2)cc1 | -8 | 1% | -2% | -2% | 0.52µM* | -5
COc1ccc(Oc2nnnn2-c2ccccc2)cc1 | 17 | 3% | -1% | 1% | -4% | -20
Cc1nc(N/N=C/c2cccnc2)cc(N2CCOCC2)n1 | x | 0% | x | 0% | x | -64*
COc1ccc(/C=C/c2nccc3ccccc23)cc1OC | x | x | x | -18% | x | x
Cc1[nH]c2ccccc2c1/C=N/NC(=O)c1cc(-c2ccncc2)nc2ccccc12 | 13 | 2% | u | u | 13µM* | 0
NC(=S)NCc1cccnc1 | -21 | 0% | 11% | 0% | -7% | 13
CC(Oc1ccc(Cl)cc1Cl)C(=O)Nc1ccc(O)cc1 (configuration not stated) | 22 | 10% | 4% | -5% | -2% | -66*
C#CCN(C1CCCC1)S(=O)(=O)C=C | x | x | x | -21% | x | x
CC(C)(C)c1ccc(SC2=C[C@@]3(O)CC[C@@H](O)[C@@](Sc4ccc(C(C)(C)C)cc4)(C2=O)[C@H]3O)cc1 | x | x | x | x | x | -90*
Cc1cc2c(cc1C)CSC(c1c(O)ccc3ccccc13)SC2 | -8 | 9% | 18µM* | -9% | 18% | -78*
Cc1ccc(CSc2nnc(-c3ccc(NS(=O)(=O)c4ccccc4)cc3)o2)cc1 | 4 | -27% | u | 2% | 7% | -57*
COc1ccc(-n2c(C)cc(C(=O)CN3CCC(C)CC3)c2C)cc1 | -6 | -1% | 0.58µM* | -6% | -45% | -25
O=C(Nc1ccc(Br)cc1F)c1ccc2c(c1)N(Cc1ccccc1)C(=O)CS2=O (configuration not stated) | -6 | 5% | 2% | -9% | 11% | -58*
COC(=O)[C@@H](Cc1c[nH]c2ccccc12)NCc1ccc(B(O)O)cc1 | -4 | 2% | -36% | -1% | 1.2µM* | 1
CCn1c(=O)cc(SCC(=O)Nc2ccc(C)cn2)c2ccccc21 | 5 | -28% | 10µM* | -13% | u | u
O=[N+]([O-])/C=C/c1cn(Cc2ccc(F)cc2)c2ccccc12 | -7 | -10% | u | u | u | -72*
Cc1ccc(NC(=O)CSc2nnc(COc3ccc(Cl)cc3)o2)cc1 | x | 1% | x | 0% | x | x
c1ccc2c(c1)OCCOCCOCCOCCOCCOc1ccccc1OCCOCCOCCO2 | 16 | 5% | u | -6% | u | -73*
COC(=O)c1cc(NCc2c(F)cccc2Cl)ccc1N1CCOCC1 | -5 | -3% | -8% | -8% | -11% | -3
CC1(C)CCC(=NNC(N)=S)CC1 | 50 | -24% | 6% | 1% | u | 13
COc1ccc(/C(C)=N/NS(=O)(=O)c2ccccc2)c(OC)c1 | -22 | -11% | -3% | -4% | -2% | 1
CCCN1CCN(CCCNC(=O)c2ccc3c(Cl)c4c(nc3c2)CCCC4)CC1 | 4 | 4% | 13% | 1% | -23% | -56*
c1ccc2c(c1)c1c(c3ccccc32)CN2CCCC2C1 (configuration not stated) | 2 | 5% | u | -7% | 18µM* | -97*
SMILES | Giardia kill | Vif-A3F inh | MCF10A rerep | Vif-A3G inh | SW480 rereplic | IL-1B inflam inh
Cc1ccc(-c2nnc(NC(=O)c3ccc([N+](=O)[O-])o3)o2)c(C)c1 | -81* | u | u | -6% | 11% | u
Cc1cc(=O)oc2cc(O)cc(OCc3ccccc3)c12 | -11 | 1% | 21µM* | -15% | u | 38
CCOC(=O)C1(Cc2cccc(OC)c2)CCN(Cc2cccn2-c2nccs2)CC1 | 1 | 0% | -7% | -5% | u | -77*
COc1ccc(CNS(=O)(=O)c2cnc(N)nc2)c(OC)c1 | x | 10% | x | -2% | x | x
Cc1cccn2c(=O)c(/C=C3\SC(=S)NC3=O)c(NCCCN3CCOCC3)nc12 | -5 | u | 14% | u | 2% | -83*
CCOc1cc(/C=C2\C(=O)N(CCC#N)N=C2C)ccc1OCC(N)=O | 15 | -1% | -3% | 2% | -43% | 9
Cc1ccc(CCNS(=O)(=O)c2ccc3c(c2)CCN3C(=O)CCC(=O)O)cc1 | x | 0% | x | 3% | x | x
O=C(NCc1ccc(F)c(F)c1)c1cccc2c(-c3cccnc3)coc12 | x | x | x | -11% | x | -63*
Cc1ccc2nc(CS)[nH]c2c1 | x | x | x | 0% | x | x
Cc1ccccc1-n1sc2cc(F)ccc2c1=O | -8 | -6% | 16µM* | -6% | u | -105*
Cc1c(C(=O)Nc2ccc(Cl)cc2)c2ccccn2c1CCc1ccncc1 | 8 | -3% | u | -1% | 2% | -59*
COc1cc2c(cc1OC)CN(c1ccc([N+](=O)[O-])cc1C#N)CC2 | 3 | -5% | 13% | -1% | -5% | u
Cc1ccc(-c2nnc(CSc3nnc(COc4ccccc4)n3-c3ccc(C)cc3)o2)cc1 | -1 | 0% | 23µM* | 3% | u | 17
Cc1cc2c(cc1C)NC(CC(=O)Nc1cccc(Cl)c1)C(=O)N2 (configuration not stated) | x | u | x | -13% | x | x
CCOc1ccc(/C=C2\SC(N3CCc4ccccc4C3)=NC2=O)cc1 | -10 | u | u | -4% | 0% | -54*
Cc1cn(C)c(CC(=O)N2CCN(c3ccccc3F)CC2)c1C(=O)O | x | 6% | x | -3% | x | x
CC(C)(C)C(=O)N1CCN(c2ccc(Cl)cc2[N+](=O)[O-])CC1 | 3 | -1% | -6% | 1% | u | -27
Cc1cccc(-c2nn(-c3ccccc3)cc2CNCCO)c1 | 17 | x | x | -2% | x | x
